Assay results taken from PubChem BioAssay AID1159580 (chemical genetic matrix, 2015).
The campaign covered roughly 5,500 compounds. About 2,000 (36%) were called active. Inconclusive results (about 18%) are left out. No stated cut-off is given here; in the data, active means normalized growth mostly below about 0.91 (no sharp cut-off); inconclusive means no clear call, values can overlap the other calls; inactive means mostly above about 0.92. Some of the results follow.

Experiment: chemical genetic growth profiling, strain panel (AID 1159580);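 further: tested at 20 µM; growth read once vehicle control cultures reached saturation at 30 °C; 1 = growth at the plate median or of vehicle wells; lower values mean less growth of the strain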
Settings: growth OD

Measured: normalized growth

FC(F)(F)c1cc(-c2noc(C3CCc4ccccc4O3)n2)cc(C(F)(F)F)c1 (centres undefined)
inactive: S. cerevisiae deletion strains, locus YAL013W, strain DEP1, active compounds read low 0.999 | S. cerevisiae deletion strains, locus YBR229C, strain ROT2, active compounds read low 1.02 | S. cerevisiae deletion strains, locus YCL061C, strain MRC1, active compounds read low 0.988 | S. cerevisiae deletion strains, locus YDL101C, strain DUN1, active compounds read low 0.995 | S. cerevisiae deletion strains, locus YDL134C, strain PPH21, active compounds read low 1.03 | S. cerevisiae deletion strains, locus YDR150W, strain NUM1, active compounds read low 0.942 | S. cerevisiae deletion strains, locus YEL061C, strain CIN8, active compounds read low 1.01 | S. cerevisiae deletion strains, locus YGR078C, strain PAC10, active compounds read low 0.988 | S. cerevisiae deletion strains, locus YGR229C, strain SMI1, active compounds read low 1 | S. cerevisiae deletion strains, locus YHR030C, strain SLT2, active compounds read low 1.05 | S. cerevisiae deletion strains, locus YHR087W, strain rtc3, active compounds read low 0.994 | S. cerevisiae deletion strains, locus YJR043C, strain POL32, active compounds read low 0.998 | S. cerevisiae deletion strains, locus YJR075W, strain HOC1, active compounds read low 0.97 | S. cerevisiae deletion strains, locus YKL190W, strain CNB1, active compounds read low 1.02 | S. cerevisiae deletion strains, locus YLR039C, strain RIC1, active compounds read low 1.04 | S. cerevisiae deletion strains, locus YLR058C, strain SHM2 (second series), active compounds read low 0.995 | S. cerevisiae deletion strains, locus YLR085C, strain ARP6, active compounds read low 0.98 | S. cerevisiae deletion strains, locus YLR262C, strain YPT6, active compounds read low 1.04 | S. cerevisiae deletion strains, locus YML094W, strain GIM5, active compounds read low 0.982 | S. cerevisiae deletion strains, locus YMR219W, strain ESC1, active compounds read low 1 | S. cerevisiae deletion strains, locus YMR263W, strain SAP30, active compounds read low 0.993 | S. cerevisiae deletion strains, locus YNL153C, strain GIM3, active compounds read low 0.998 | S. cerevisiae deletion strains, locus YNL298W, strain CLA4 (second series), active compounds read low 1.01 | S. cerevisiae deletion strains, locus YNL322C, strain KRE1, active compounds read low 0.985 | S. cerevisiae deletion strains, locus YNR030W, strain Alg12, active compounds read low 0.996 | S. cerevisiae deletion strains, locus YPL055C, strain LGE1, active compounds read low 0.96 | S. cerevisiae deletion strains, locus YPL241C, strain CIN2, active compounds read low 0.985 | S. cerevisiae deletion strains, locus YPR135W, strain CTF4, active compounds read low 1.11 | S. cerevisiae strains, strain wild type, active compounds read low 1
